A selection: hits, their analogues and other compounds. The true share with any hit is near 3.1%.
Rtt109 HAT inh – inhibitors of C. albicans Rtt109/Vps75 HAT, primary screen, biochemical, ThioGlo CoA-SH fluorescence, plate reader; Histone acetyltransferase RTT109 (Candida albicans (strain SC5314 / ATCC MYA-2876)), …; purified Rtt109/Vps75, 4 h; inhibition, % at 34.9 µM; 330,000 tested, 0.16% active; AID 540336, 2011;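 active means inhibition of at least 50% in every replicate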
Target sequence (Q5AAJ8 whole entry, looked up): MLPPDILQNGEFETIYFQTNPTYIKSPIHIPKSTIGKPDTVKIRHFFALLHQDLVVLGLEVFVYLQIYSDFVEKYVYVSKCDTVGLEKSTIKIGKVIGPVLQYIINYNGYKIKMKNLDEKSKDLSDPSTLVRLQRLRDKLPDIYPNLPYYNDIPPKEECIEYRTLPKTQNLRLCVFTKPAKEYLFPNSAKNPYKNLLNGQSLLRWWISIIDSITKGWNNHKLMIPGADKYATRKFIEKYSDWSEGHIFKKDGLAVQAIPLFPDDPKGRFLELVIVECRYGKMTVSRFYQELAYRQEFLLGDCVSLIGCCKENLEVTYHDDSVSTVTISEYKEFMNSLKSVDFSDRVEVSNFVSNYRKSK
Statin myotox sup – suppressors of statin myotoxicity in C2C12 myotubes, primary screen, cell-based, single point, plate reader; 330,000 tested, 0.78% active; rescue of ATP level, % at 7.49 µM; C2C12 myotubes + simvastatin, ATP luminescence, 48 h; scaled: DMSO 0, geranylgeraniol control 100;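 active means mean ATP rescue above about 67%, or every replicate alone reaching that limit, limit read from the data, passing the limit was not always enough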;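 further: myotubes were challenged with 10 µM simvastatin during compound exposure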
Wnt act – Wnt/beta-catenin pathway activators, primary screen, cell-based, plate reader, single point; 300,000 tested, 1.2% active; activation, % at 9.35 µM; Wnt/beta-catenin reporter cell assay, activator; in the data active means activation above about 30%, passing the limit was not always enough;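 further: 0% = neutral control wells and 100% = positive control wells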
MITF act – activators of MITF-driven TRPM1 promoter reporter, primary screen, cell-based, SK-MEL-5, luciferase, single point | 300,000 tested, 0.75% active | activation, % at 12.5 µM | SK-MEL-5 TRPM1-promoter luciferase, 24 h; % of positive control, neutral wells = 0;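 active means mean activation of at least 80% with every replicate also reaching 80%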;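 further: 0% = neutral control wells and 100% = parthenolide positive control wells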
esBAF inh – Bmi1 luciferase reporter increase in mESCs, primary screen, esBAF inhibitor project, mouse ES cells, Bmi1 luciferase knock-in, single point | 24 h; 100% = twice the neutral-well signal | 350,000 tested, 2% active | reporter increase, % at 12.5 µM; in the data active means activation above about 40%;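 further: 0% = median of the plate's neutral control wells and 100% = double that signal; a rise in the Bmi1 reporter signal indicates esBAF inhibition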
* hit, by the source's call; ? = inconclusive; . = not tested or not shown.

SMILES	Rtt109 HAT inh	Statin myotox sup	Wnt act	MITF act	esBAF inh
C/C(=N/NC(=O)c1ccc2c(c1)OCO2)c1cccc(NC(=O)C(C)(C)C)c1	8	111*	17	14	35
Cc1noc(C)c1NC(=O)N(C)C[C@H]1OCCCC[C@@H](C)Oc2ccc(NC(=O)c3ccncc3)cc2C(=O)N([C@@H](C)CO)C[C@@H]1C	.	-9	.	.	-1
CC(=O)Nc1nc2n(n1)C(c1ccc(F)cc1)C=C(c1ccccc1)N2 (configuration not stated)	-421	133*	.	1	-7
COc1ccc(O)c(/C=N/NC(=O)c2cccc(N3CCCC3=O)c2)c1	-4	35	1	-27	6
O=C(C[C@H]1C=C[C@H](NS(=O)(=O)c2ccc(F)cc2)[C@H](CO)O1)NCc1ccc(Cl)c(Cl)c1	.	6	.	.	9
CC(C)NC(=O)N[C@H]1CC[C@H](CCNS(=O)(=O)c2ccc(F)cc2)O[C@@H]1CO	.	-6	.	.	2
c1ccc(-c2ccc(-c3nc(-c4cccnc4)no3)cc2)cc1	4	-12	?	48	4
COc1ccc(NC(=O)Nc2ccc3c(c2)C(=O)N([C@@H](C)CO)C[C@H](C)[C@H](CN(C)C(=O)c2ccccc2)OCCCC[C@H](C)O3)cc1	.	37	.	.	-4
CC(NC(=O)C1CCCC1)C1CC2CCC1C2 (configuration not stated)	3	.	-2	-5	.
O=C(C[C@H]1CC[C@@H](NS(=O)(=O)c2ccccc2F)[C@@H](CO)O1)NCCCN1CCOCC1	.	0	.	.	3
COc1ccc(C(=O)O/N=C(\N)c2ccc(OC)c(OC)c2)cc1	0	-11	26	102*	26
C[C@@H]1CN([C@H](C)CO)C(=O)c2cc(NS(=O)(=O)c3ccccc3)ccc2O[C@@H]1CN(C)Cc1ccc2c(c1)OCO2	.	10	.	.	-4
Cc1ccc(O)c(N=CC2=C(O)c3ccccc3C2=O)c1	0	12	117*	37	78*
CC(C)N(Cc1ccc(F)cc1)C(=O)c1cc2ccccc2oc1=O	2	-4	7	.	47*
COc1cccc(OCC(=O)O/N=C(\N)c2ccncc2)c1	-1	2	7	32	47*
Clc1ccccc1-c1nc(-c2cccnc2)no1	0	8	.	3	24
Nc1c(-c2ccccc2)cnc2ncnn12	-8	9	.	.	8
COc1ccc(NC(=O)c2ccccc2NC(=O)C2CCCCC2C(=O)O)cc1 (configuration not stated)	2	-7	38*	.	51*
CN1C(=O)c2cc(NC(=O)Nc3ccc(Cl)cc3)ccc2OC[C@H]2O[C@H](CC(=O)O)CC[C@@H]21	.	24	.	.	0
O=C(Nc1ccccc1F)N1C[C@@H]2[C@H](c3ccccc31)[C@@H](CO)N2C(=O)C1CC1	.	0	.	.	49*
Cc1cc2ncn(/N=C/c3ccc([N+](=O)[O-])o3)c2cc1C	7	87*	2	-85	19
CCC(=O)Nc1ccc2c(c1)C(=O)N(C)C[C@H](OC)[C@@H](C)CN(C(=O)CC1CC1)[C@H](C)CO2	.	-13	.	.	0
Cc1n[nH]c(=S)n1/N=C/c1ccccc1OCc1ccc(Cl)cc1	2	-8	.	58	52*
C[C@@H]1CCCCO[C@@H](CN(C)C(=O)Nc2ccc(F)cc2)[C@H](C)CN([C@H](C)CO)C(=O)c2cc(NS(=O)(=O)c3cn(C)cn3)ccc2O1	.	.	.	.	3
COc1ccc(CNC(=O)N(C)C[C@@H]2OCc3ccccc3-c3c(n(C)c4ccccc34)C(=O)N([C@@H](C)CO)C[C@@H]2C)cc1	.	.	-1	.	.
SMILES	Rtt109 HAT inh	Statin myotox sup	Wnt act	MITF act	esBAF inh
Cc1ccc2occ(/C=C/C(=O)c3ccccc3O)c(=O)c2c1	5	.	4	77	51*
COc1cc(C(=O)Nc2ccc3c(c2)OCCO3)ccc1OC(F)F	12	-13	0	98*	70*
CCCN1C[C@H](C)[C@H](OC)CN(C)C(=O)c2ccc(NC(=O)CC)cc2OC[C@H]1C	.	-36	.	.	-1
Cc1cc(Cl)c2oc(C(=O)N3CCOCC3)c(C)c2c1	.	0	4	.	67*
Cc1ccc(NC(=S)Nc2cccc3cnccc23)cc1C	-1	-16	-1	11	46*
C[C@@H]1CN([C@@H](C)CO)C(=O)c2cccc(NS(=O)(=O)c3ccc(F)cc3)c2O[C@@H]1CN(C)Cc1ccc(Oc2ccccc2)cc1	.	-31	.	.	-1
O=C(COC(=O)c1ccccc1F)NC1CCCC1	-9	4	3	-8	2
COc1ccc(C(=O)N/N=C\c2ccoc2)cc1	6	.	5	-2	.
Cc1ccc(S(=O)(=O)N[C@@H]2C=C[C@@H](CC(=O)NCCN3CCCCC3)O[C@@H]2CO)cc1	.	7	.	.	0
N#C/C(=C/c1ccc(OC(=O)c2ccc(Br)s2)cc1)c1nc2ccccc2[nH]1	-5	-7	9	68	83*
COc1c(Cl)cccc1-c1cn2ccc(C)cc2n1	4	.	57*	69	.
O=c1[nH]c2ccccc2c2oc(CCl)nc12	78*	5	2	-27	-4
COc1ccc(S(=O)(=O)Nc2ccc3c(c2)C(=O)N(C)C[C@H](OC)[C@@H](C)CN[C@@H](C)CO3)cc1	.	-8	.	.	-1
O=C(NC1CCCCC1)c1cc(-c2ccccc2Cl)on1	13	-12	23	110*	57*
COc1ccc(NC(=O)N(C)C[C@H]2OCCCC[C@H](C)Oc3ccc(NC(=O)CCC(F)(F)F)cc3C(=O)N([C@H](C)CO)C[C@@H]2C)cc1	.	31	.	.	-1
O=C(Nc1ccc2c(c1)OCO2)c1cncc(Br)c1	-9	-17	.	6	36
CC(C)(C)OC(=O)N1CCC(NC(=O)c2ncn(Cc3ccccc3)c2C(=O)NC2CCN(C(=O)OC(C)(C)C)CC2)CC1	7	11	-6	432*	35
Cc1cc(-c2nc(-c3ccc(C(C)(C)C)cc3)no2)no1	6	-14	3	100*	62*
Cc1ccc2c(Cl)c(C(=O)NCC3CCCO3)sc2c1 (configuration not stated)	-10	.	.	32	.
CC(=O)Nc1ccc(NC(=O)CSc2nnc(NC(=O)c3cccc(F)c3)s2)cc1	-4	.	17	11	.
Cc1ccc(-c2nc3cc(C)c(Br)c(C)n3c2Cc2cccc(F)c2)cc1	.	4	11	.	54*

Screening data from PubChem.
